BLM inh – Bloom syndrome helicase (human) inhibition; Potency, µM (highest dose often 56.1 µM), for inactives: at the highest dose activity change, negative = inhibition, most hits filed as inhibitors; 350,000 compounds, 0.2% hits; AID 2528; recombinant BLM DNA unwinding, fluorescence dequenching;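 also: plate controls were vehicle for no effect and no enzyme for full effect; nearly all actives have a fitted effect of over 35% in size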
RECQ1 inh – inhibitors of human RECQ1 DNA helicase. RECQ1 DNA unwinding, red fluorescence kinetic read. Potency, µM (highest dose often 57.3 µM), for inactives: at the top dose activity, negative = inhibition, actives largely listed as inhibitors. 240,000 compounds, 0.54% hits. AID 2549;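 also: plate controls were vehicle for no effect and no enzyme for full effect; nearly all actives have a fitted effect of over 30% in size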
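RECQ1T1 50 nM; forked duplex (20 bp + 30-nt ss tails) 200 nM, ATP 2 mM final; pH 8.0, 2 mM MgCl2, 2.5 ug/ml poly(dI-dC); 15 min compound preincubation; discontinuous kinetic read over 2 h at RT.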
KAT2A inh – blocks human GCN5L2 histone acetyltransferase; GCN5L2 HAT assay, ThioGlo1 CoA-SH fluorescence; Potency, µM (doses to about 58.9 µM), for the others: at the highest dose activity change, negative = inhibition, hits mostly inhibitors; 390,000 compounds, 0.21% hits; AID 504327
Target sequence (Q92830 whole entry, looked up): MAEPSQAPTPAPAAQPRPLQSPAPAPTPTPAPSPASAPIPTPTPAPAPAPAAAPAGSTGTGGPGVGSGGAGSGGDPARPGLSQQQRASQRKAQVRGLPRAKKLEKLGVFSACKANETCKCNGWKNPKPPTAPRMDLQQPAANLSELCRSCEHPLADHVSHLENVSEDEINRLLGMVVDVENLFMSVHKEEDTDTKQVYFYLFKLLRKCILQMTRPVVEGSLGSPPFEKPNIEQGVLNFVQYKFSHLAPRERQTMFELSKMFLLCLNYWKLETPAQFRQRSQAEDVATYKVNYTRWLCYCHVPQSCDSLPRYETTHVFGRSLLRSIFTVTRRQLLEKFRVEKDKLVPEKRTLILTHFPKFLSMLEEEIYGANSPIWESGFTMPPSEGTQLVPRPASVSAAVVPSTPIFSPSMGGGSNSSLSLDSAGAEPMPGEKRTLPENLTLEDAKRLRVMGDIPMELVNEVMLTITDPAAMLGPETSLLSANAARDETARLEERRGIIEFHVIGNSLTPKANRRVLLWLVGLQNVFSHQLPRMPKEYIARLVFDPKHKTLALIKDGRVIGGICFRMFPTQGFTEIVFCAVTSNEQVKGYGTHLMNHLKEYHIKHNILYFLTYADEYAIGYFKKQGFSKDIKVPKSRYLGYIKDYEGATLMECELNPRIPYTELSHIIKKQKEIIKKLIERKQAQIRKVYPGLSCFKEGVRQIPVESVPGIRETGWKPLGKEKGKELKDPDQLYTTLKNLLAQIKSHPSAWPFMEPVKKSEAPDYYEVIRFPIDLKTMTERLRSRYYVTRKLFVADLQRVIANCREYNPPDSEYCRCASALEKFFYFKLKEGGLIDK
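Compounds, pin-transferred from DMSO stocks, meet 20nM GCN5L2 for 15 min before the reaction begins with H3(1-25) peptide (75uM) and acetyl-CoA (70uM). Thiol-reactive ThioGlo1 reports CoA release over 20 min at room temperature.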
JMJD2E inh – inhibitors of human JMJD2E histone demethylase; JMJD2E catalytic domain, FDH-coupled NADH fluorescence (FDH is formaldehyde dehydrogenase); Potency, µM (doses to about 57.1 µM), without a hit: top-dose activity change, negative = inhibition, actives largely listed as inhibitors; 230,000 compounds, 1.6% hits; active = well fitted inhibition curve with a large enough effect, not every such curve was filed as active; inconclusive = small, poorly fitted or top-dose-only effect, or another doubt; inactive = no such curve, though single readings can be large or run the other way;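 also: 0% = wells with enzyme and -100% = buffer wells without enzyme; nearly all actives have a fitted effect of over 50% in size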
APE1 inh – inhibitors of human APE1 endonuclease | recombinant APE1, TAMRA/BHQ-2 abasic DNA cleavage fluorescence | Potency, µM (series often up to 65.8 µM), without a hit: at the top dose activity change, negative = inhibition, usual class: inhibitors | 350,000 compounds, 0.35% hits | AID 2517;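 also: plate controls were vehicle for no effect and reference inhibitor for full effect; nearly all actives have a fitted effect of over 55% in size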
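Quantitative HTS: incision of a TAMRA/BHQ-2 double-stranded substrate bearing a tetrahydrofuran abasic site by 0.75 nM APE1 raises fluorescence. Substrate 50 nM final, added after 15 min compound preincubation at room temperature; progress as third-minus-first kinetic read difference.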
L3MBTL1 block – L3MBTL1 (human) inhibition. AlphaScreen L3MBTL1–H3K9me1 peptide binding. Potency, µM (highest dose often 57.1 µM), for the others: at the highest dose activity, negative = inhibition, most hits filed as inhibitors. 230,000 compounds, 0.66% hits. AID 485360; also: nearly all actives have a fitted effect of over 60% in size
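L3MBTL1 50 nM + b-AHA-H3(1-15)K9me1 75 nM, 30 min RT; compound added, 30 min RT; streptavidin donor/Ni-chelate acceptor beads 10 ug/mL each final, 30 min RT dark; AlphaScreen read.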
The depositor's hits bear a star; i = inactive; ? = inconclusive; / = not tested or not shown; ! = not confirmed by another sample; [ ] = another dose, or the depositor's remark. The entries come from a sample that favours hits as a whole. Unless noted, calls follow the shape of the dose curve; as a rule, active = well fitted curve in the direction sought with a large enough effect; inconclusive = small, poorly fitted or top-dose-only effect, or another doubt; inactive = no such curve, though single readings can be large; an effect the other way counts as inactive or inconclusive. Unless noted, % is scaled to controls: 0 for no effect and ±100 for the full control effect; potency is read from the fitted curve at half-maximal effect.

SMILES	BLM inh	RECQ1 inh	KAT2A inh	JMJD2E inh	APE1 inh	L3MBTL1 block
CC(C)(C)n1ncc2c(=O)n(Cc3cccc(-c4cccs4)c3)cnc21	/	/	/	/	-5.6%	/
CC(C)(C)C(=O)OCC(=O)[C@H]1CC[C@H]2[C@@H]3CCC4=CC(=O)CC[C@]4(C)[C@H]3CC[C@]12C	/	/	/	/	11.0%	/
CC(CC1C(C#N)=C(N)SC(N)=C1C#N)c1ccccc1 (centres undefined)	-2.8%	-9.1%	-4.3%	22.4µM*	0.5%	5.0%
CSc1nc(N2CCN(CCO)CC2)c2sc3nc(-c4ccco4)c4c(c3c2n1)CCC4	12.6µM*	-1.6%	-3.7%	-25.3%	16.7%	-6.7%
N#CC1=C(N)C2=C(N3CCCCC3)CCCC2C1(C#N)C#N (centres undefined)	-18.8%	?	-9.6%	?	35.5µM*	/
Cc1cc(=O)[nH]c(N/N=C/C2=C(N3CCOCC3)C(=C\c3ccc(Cl)cc3)/CC2)n1	-3.2%	-1.2%	-4.8%	28.2µM*	18.1%	-2.2%
COc1ccc(CCn2c(=O)[nH]c3cc(C(=O)N4CCN(c5ccccn5)CC4)ccc3c2=O)cc1OC	-1.3%	-14.5%	-6.1%	1.1%	21.5%	/
Cc1ccc(S(=O)(=O)Nc2ccc(O)c3ncccc23)cc1	-2.0%	-2.7%	-10.3%	25.1µM*	-7.3%	/
N#CC(C#N)=Cc1ccc(NC(=O)c2ccc(Br)cc2)cc1	-12.3%	-5.5%	-3.1%	20µM*	-4.9%	/
CCCCCCC1=Cc2cc(OC)c(OC)cc2C(C(C(C)=O)C(=O)OCC)O1 (centres undefined)	5.5%[12.4 µM]	8.8%[11.5 µM]	/	/	7.5%[12.4 µM]	/
CC(Cl)C(=O)NN=C(c1ccccc1)c1ccccc1 (centres undefined)	-4.8%	i	1.2%	-14.0%	19.8%	4.8%
O=C(CN1C(=O)S/C(=C\c2ccc(Cl)cc2)C1=O)NNC(=O)c1ccccc1O	-11.6%	-8.1%	-7.2%	17.8µM*	2.1%	-1.7%
CC#CCN1c2ccccc2[C@]23C[C@@H](C(=O)OC)N(S(=O)(=O)c4ccc(C#N)cc4)C2=NC(C(=O)OC)=C(C(=O)OC)[C@H]13	1.2%[12.4 µM]	0.7%[11.5 µM]	/	-3.0%[11.4 µM]	-1.4%[12.4 µM]	/
Clc1cc(Cl)c(Cl)cc1Cl	/	-2.1%	-3.0%	/	6.7%	8.2%
CCOC(=O)c1c(C)oc(/N=C/c2ccccc2O)c1C#N	-3.4%	i	-3.1%	2.1%	-0.5%	6.5%
CC/C=C\C/C=C\C/C=C\CCCCCCCCCCCC(=O)O	1.1%	13.8%	10.8%	-4.4%	6.4%	/
Cc1nc2c3c(sc2c(=O)[nH]1)NC(=O)CC3c1ccccc1Cl (centres undefined)	3.7%	-8.1%	0.0%	-4.6%	15.8%	/
S=C(Nc1ccccc1)Nc1nc2ccccc2n1CCOc1ccc(Cl)cc1	-6.7%	-10.5%	-11.4%	-18.8%	2.3%	11.2µM*
CCn1ccc2c(OCC(=O)NCc3ccc(C)cc3)cccc2c1=O	-2.0%	/	-12.5%	/	/	/
CN(C)/C=C1\C(=O)ON=C1c1ccccc1	1.7%	-4.6%	-3.7%	3.0%	-4.7%	11.0%
Fc1ccc(C2CC(c3ccco3)=NN2c2ccccc2)cc1 (centres undefined)	-2.9%	0.8%	-10.1%	4.5%	-2.9%	101.0%
COC(=O)CCC(=O)OC1(C)C(=O)C=C2C=C(C3CC3)N(C3CCCCC3)C=C2C1=O (centres undefined)	-5.3%[12.4 µM]	-3.8%[11.5 µM]	-20.5%	15.8µM*!	-2.9%[12.4 µM]	/
CCOP(=O)(OCC)/C(C#N)=C/c1ccc([N+](=O)[O-])cc1	-4.2%	i	2.7%	8.91µM*	-3.2%	17.0%
CC(=O)OC1CCC2(C)C3CCC4(C)C(CC5CCCCC54C(C)=O)C3CC(=O)[C@@]2(O)C1 (some centres undefined)	-3.1%	-1.3%	/	7.9%	-0.7%	/
CCOC(=O)c1sc(N2N=C(C)/C(=C\c3ccc(OCC(=O)OC)cc3)C2=O)nc1C	-2.2%	-4.9%	-3.6%	22.4µM*	15.4%	24.9%
SMILES	BLM inh	RECQ1 inh	KAT2A inh	JMJD2E inh	APE1 inh	L3MBTL1 block
CCOc1ccccc1N1C(=O)CC(Nc2ccc(N3CCOCC3)cc2)C1=O (centres undefined)	4.9%	0.0%	-18.2%	3.9%	6.6%	28.2µM*
CC(C)CO/N=C1/C[C@@H](O)[C@@H](O)[C@@H]2[C@@H]3C(=O)N([C@@H](C)c4ccccc4)C(=O)[C@H]3CC[C@H]12	-0.7%[12.4 µM]	-0.7%[11.5 µM]	/	/	13.5%[12.4 µM]	/
Cc1ccc2cc(N)ccc2n1	-2.3%	i	1.4%	31.6µM*	-3.8%	-9.5%
CC(=O)c1sc2nc(CSc3nnnn3-c3ccccc3)[nH]c(=O)c2c1C	15.8µM*	i	?	-17.4%	2.6%	?
C/C(=N\Nc1ccc(Cl)c(C(=O)O)c1)c1ccc[nH]1	-3.0%	-13.3%	-6.4%	-9.7%	?	28.2µM*
COc1c(O)cc2c(c1O)[C@@H]1O[C@H](CO)[C@@H](O)[C@H](O)[C@H]1OC2=O	-1.9%	/	-16.2%	/	8.0%	/
CN(C)c1ccc(/C=C(/NC(=O)c2ccccc2)C(=O)NCCCn2ccnc2)cc1	3.0%	/	-6.1%	/	-9.9%	/
Cc1c(C)c2cc(Cl)c(O)c(CN(C)C)c2oc1=O	0.0%	-0.5%	22.4µM*	?	-4.4%	3.3%
CCn1c(SCC(=O)N/N=C/C=C\c2ccco2)nc2ccccc21	?	?	-2.9%	?	?	31.6µM*
COc1cccc(/C=N/NC(=O)C(=O)NCc2cccnc2)c1OC	-0.6%	i	3.0%	8.4%	3.6%	-3.1%
CN(C)c1ccc(NC2=C([N+](=O)[O-])CS(=O)(=O)C2)cc1	-6.9%	20µM*	0.1%	-25.9%	-8.0%	/
Cn1c(=O)c(=O)n(C)c2cc(S(=O)(=O)CCC(=O)Nc3ccc(F)cc3)ccc21	1.6%	/	1.26µM*!	/	-13.7%	1.4%
Cc1nn(C(=O)CCCC(=O)NCc2ccccc2)c2ccccc12	-0.2%	/	-0.9%	/	-9.2%	/
CCc1ccc(OCC(=O)N/N=C\c2ccco2)c([N+](=O)[O-])c1	-25.2%	-16.3%	-22.2%	16.0%	?	35.5µM*
CC(C(=O)Nc1ccc(C(=O)O)c(O)c1)N1C(=O)/C(=C\c2ccco2)SC1=S (centres undefined)	41.0%	/	?	/	21.2µM*	/
O=[N+]([O-])c1ccc(N2N=C(c3ccco3)CC2c2ccccc2)cc1 (centres undefined)	-19.9%	-7.8%	2µM*	-4.4%	12.9%	-27.6%
Cc1ccc(NC2=CC(=O)C(=O)c3ccccc32)cc1	?	-1.3%	0.6%	14.1µM*	2.3%	?
O=C(N/N=C/c1ccc(O)c(O)c1O)/C(=C/c1ccc([N+](=O)[O-])cc1)NC(=O)c1ccccc1	-15.2%	3.6%	-4.8%	10µM*	1.4%	/
Cc1cc([N+](=O)[O-])ccc1-c1ccc(C2Nc3ccccc3C(=O)N2O)o1 (centres undefined)	-8.5%	-3.5%	-7.7%	28.2µM*	12.7%	-4.7%
CC(C)=CCCC1(C)C=Cc2c(O)c3c(c(CC=C(C)C)c2O1)OC12C(=CCCC1C(C)(C)O[C@@]2(C/C=C(\C)C(=O)O)C(=O)O)C3=O (some centres undefined)	-3.0%	i	35.5µM*	-10.1%	-8.2%	/

Screens as filed in PubChem.
